GRIN3A LBD mod: modulates the human NR3A ligand-binding domain. NR3A LBD differential scanning fluorimetry, Tm shift; 0% = protein alone, 100% = glycine-bound protein. Tm shift relative to glycine control, % at 25 µM. hit rate 2.5% among 340,000;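 active means melting temperature shift of at least 10% of the positive control shift, at one fixed dose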
aDG glyco act: increases alpha dystroglycan glycosylation. Pro5-aDG cells, alpha-DG glycosylation AlphaScreen (IIH6); 0% Pro5, 100% B10-LARGE cell signal. activation, % at 10 µM. hit rate 0.22% among 360,000. AID 624168;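 active means activation of at least 8% versus controls, or a plate z-score of at least 8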;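 further: Pro5 are CHO cells carrying HIG-tagged alpha-DG that lacks glycosylation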
ADAM10 inh: ADAM10 inhibition, QFRET primary screen. O14672. recombinant ADAM10, EDANS/DABCYL FRET peptide cleavage, 3 h. inhibition, % at 7 µM. hit rate 0.62% among 370,000. AID 720582;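 active means inhibition above a per-campaign cutoff equal to the mean of compounds falling between control-based bounds plus 3 SD, cut at about 20% in these data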
FAS TE block: FAS thioesterase (human) inhibition. recombinant FAS-TE, OMFH fluorogenic substrate, fluorescence endpoint. AID 602261. inhibition, % at 15 µM. hit rate 0.67% among 360,000;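 active means compounds whose normalised, plate-corrected inhibition of enzyme fluorescence in the single-dose primary screen is 50% or more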
ADAM17 inh: ADAM17 inhibition, QFRET primary screen; recombinant ADAM17, EDANS/DABCYL FRET peptide cleavage; inhibition, % at 6.95 µM; hit rate 0.83% among 370,000;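 active means inhibition above the mean of compounds lying between control limits plus 3 SD, set per campaign, cut at about 8.5% in these data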
Target sequence (P78536 215-824 limits assumed): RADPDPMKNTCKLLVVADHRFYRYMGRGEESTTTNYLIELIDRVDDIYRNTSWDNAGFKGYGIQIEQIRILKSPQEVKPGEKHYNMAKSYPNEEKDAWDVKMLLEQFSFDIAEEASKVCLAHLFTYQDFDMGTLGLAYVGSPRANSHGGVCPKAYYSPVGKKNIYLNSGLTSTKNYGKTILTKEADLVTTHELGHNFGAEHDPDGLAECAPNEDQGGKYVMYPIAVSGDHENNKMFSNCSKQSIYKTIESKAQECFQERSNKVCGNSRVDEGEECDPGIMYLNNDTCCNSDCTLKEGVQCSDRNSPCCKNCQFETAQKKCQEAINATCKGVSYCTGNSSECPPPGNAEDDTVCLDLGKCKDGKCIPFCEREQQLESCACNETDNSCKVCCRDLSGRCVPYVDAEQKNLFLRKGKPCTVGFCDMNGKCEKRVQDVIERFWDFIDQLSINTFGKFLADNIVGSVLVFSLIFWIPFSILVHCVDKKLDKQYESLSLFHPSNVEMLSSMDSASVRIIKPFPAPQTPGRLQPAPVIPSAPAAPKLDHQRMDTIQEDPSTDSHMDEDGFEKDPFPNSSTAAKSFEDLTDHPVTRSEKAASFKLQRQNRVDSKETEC
aDG conf: confirmation of alpha dystroglycan glycosylation activators. shares compounds with aDG glyco act. Pro5-aDG cells, alpha-DG glycosylation, IIH6 AlphaLISA; scaled to LARGE-overexpressing B10 cells as 100%. activation, % at 10 µM (by protocol). hit rate 17% among 600. AID 651671;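 active means activation of at least 7% in one or more replicates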;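 further: cells exposed to compound for two days before detection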
Each line names hits and unclear results; the compound was inactive in the other large screens (follow-up assays come after a bar, where shown); ! = a repeat was not active. Most compounds without a hit are left out; they make up all but 4% or so of the library.

CCN1C(=O)[C@H]2[C@@H](c3ccc(C)cc3)N3C(=O)N(c4cccc(F)c4)C(=O)[C@@]3(Cc3ccc(Cl)cc3)[C@H]2C1=O	none
COc1ccc(CCNc2ncnc3c2oc2ccccc23)cc1OC	aDG glyco act 7.4 | aDG conf inactive
O=C(CSc1ccc(Cl)cc1)N/N=C/c1ccc([N+](=O)[O-])o1	aDG glyco act 3.2 | aDG conf inactive
O=C(Nc1nc(-c2ccccn2)cs1)c1ccco1	none
Brc1ccc(CNc2ccc3ncccc3c2)cc1	aDG glyco act 2.8 | aDG conf inactive
COC(=O)NCCc1cc(OC)c(OC)cc1S(=O)(=O)N1CC(=O)Nc2ccccc21	none
CC1CCCC(C)N1C(=O)CSc1nnnn1Cc1ccccc1 (stereo not given)	aDG glyco act 5.6 | aDG conf inactive
O=C(NCCO)NC(=S)c1ccccc1	none
Cc1ccc(OCC(=O)NNC(=O)C2CCN(c3nccc(C)n3)CC2)cc1	none
O=C1C(Cl)=C(NCCCO)C(=O)c2ccccc21	aDG glyco act 8.7 | aDG conf 3.2
COC(=O)C1=NN(C(C)(C)CC(C)=O)C2C(=O)N(C3CCCCC3)C(=O)C12 (stereo not given)	aDG glyco act 3.1 | aDG conf inactive
Cc1ccc(NC(=O)Cc2nn(C)c(=O)c3ccccc23)cc1F	aDG glyco act 10 | aDG conf inactive
COc1ccc(NC(=O)C2Cc3c(-c4ccc(NC(C)=O)cc4)ccnc3O2)cc1 (stereo not given)	none (no result: GRIN3A LBD mod)
CC(C)(C)c1ccc(OCCCNC2CCCC2)cc1	aDG glyco act 6.7 | aDG conf inactive
CCCNC(=O)c1c(O)c2cccc3c2n(c1=O)CCC3	none
O=C(CCC1CCCN(c2ncccn2)C1)NCc1ccc(F)c(F)c1 (stereo not given)	none
CC1(C)CC2(C)OCCN2C(=S)N1 (stereo not given)	aDG glyco act 3.3! | aDG conf inactive
Cc1cccc(NC(=O)c2ccc([N+](=O)[O-])s2)c1C	aDG glyco act 10 | aDG conf inactive
CCOc1ccccc1CNC(CC)CO (stereo not given)	none
O=C(Nc1cccnc1)c1cccc(-c2cc3ccccc3oc2=O)c1	none
CC(C)N1C(=O)C(=O)N(CC(=O)N2c3ccccc3NC(=O)CC2C)C1=O (stereo not given)	none
CCCCn1nnnc1C(c1cc2ccccc2o1)N1CCCN(C(=O)OC(C)(C)C)CC1 (stereo not given)	none (no result: GRIN3A LBD mod)
O=C(Nc1ccccc1)c1ccccc1OCc1ccc(F)cc1	aDG glyco act 3.8 | aDG conf inactive
CCC1CCCCN1Cc1ccc(CNC(=O)CCc2nnc3ccc(N4CCCCC4)nn23)o1 (stereo not given)	none
Cc1cc(-c2csc(NC(=O)c3ccc(S(=O)(=O)N(C)C)cc3)n2)c(C)n1-c1ccccc1	aDG glyco act 9.4 | aDG conf inactive
COc1cc2ccccc2cc1C(=O)Nc1nccs1	aDG glyco act 4.0 | aDG conf inactive
C/C(=N/Nc1nc(C)cc(C)n1)c1ccc(Br)cc1	aDG glyco act 2.2 | aDG conf inactive
N=c1c2c(ncn1CCCO)Oc1c(ccc3ccccc13)C2c1ccccc1 (stereo not given)	aDG glyco act 3.1 | aDG conf 4.7
NS(=O)(=O)c1cccc(NC(=O)CSc2nnnn2-c2ccccc2)c1	none
Cc1nc(CCNC(=O)Cc2ccc(Cl)cc2)cs1	aDG glyco act 8.7 | aDG conf inactive
COc1ccc(CN2C(=O)c3oc4ccccc4c(=O)c3C2c2ccc(O)c(OC)c2)cc1 (stereo not given)	none
CCCCCNc1ncnc2c(C)[nH]nc12	none (no result: GRIN3A LBD mod)
Cc1csc(NC(=O)C2CCCN(S(=O)(=O)c3ccc4c(c3)oc(=O)n4C)C2)n1 (stereo not given)	aDG glyco act 9.1 | aDG conf inactive
O=C(COc1ccc([N+](=O)[O-])cc1)N(Cc1ccccc1)Cc1ccccc1	none
O=C(CSc1cccs1)Nc1ccc(Cl)cc1	aDG glyco act 3.1 | aDG conf inactive
O=C(NCc1cccnc1)c1ccc(-c2cc3ccccc3oc2=O)cc1	aDG glyco act 5.6 | aDG conf inactive
COc1ccc(N2CCN(Cc3nc(N)nc(Nc4ccccc4OC)n3)CC2)cc1	aDG glyco act 12 | aDG conf inactive
Cc1ccc(C)c(SCC(=O)NC2CCS(=O)(=O)C2)c1 (stereo not given)	none
Cn1c(=O)c2c(nc(N3CCN(c4ccccn4)CC3)n2Cc2ccc(Cl)cc2Cl)n(C)c1=O	none
COc1ccc(NC(=O)C2Cc3ccccc3O/C2=N\O)cc1 (stereo not given)	aDG glyco act 5.9 | aDG conf inactive
Cc1cc(OC(=O)c2c(C)cc(OC(=O)c3c(C)cc(O)cc3O)cc2O)cc(O)c1C(=O)O	aDG glyco act 6.1 | aDG conf inactive
CN1CC2(Cc3c1ccc1ccccc31)C(=O)OC(C)(C)OC2=O	aDG glyco act 6.4 | aDG conf inactive
CCCCOP(=O)(OCCCC)C1(NS(=O)(=O)c2ccccc2)C=CC(=O)c2ccccc21 (stereo not given)	aDG glyco act 5.9 | aDG conf inactive
COc1cc(C(=O)C(=O)N2CCC(Cc3ccccc3)CC2)cc2ccccc12	aDG glyco act 10 (no result: GRIN3A LBD mod, FAS TE block) | aDG conf inactive
COC(=O)C1=C(C)N(Cc2ccc(C(F)(F)F)cc2)C(=NCc2ccccc2)NC1c1cccc(F)c1 (stereo not given)	none (no result: GRIN3A LBD mod, aDG glyco act, FAS TE block)
C[C@H](CO)N1C[C@H](C)[C@H](CN(C)C(=O)Nc2ccc(F)cc2)OCc2ccccc2-c2c(n(C)c3ccccc23)C1=O	none (no result: GRIN3A LBD mod)
COc1cc(CN(C2CCCCC2C)S(=O)(=O)c2ccc(S(=O)(=O)NC3CC3)cc2)cc(OC)c1OC (stereo not given)	none
COc1ccccc1CNC(=O)c1oc2ccccc2c1C	none
Cc1c(Br)c([N+](=O)[O-])nn1CC(=O)N1CCCc2ccccc21	aDG glyco act 4.4 | aDG conf inactive
Cc1ccc(C(=O)N2CCN(CCNC(=O)C(=O)Nc3ccc(Cl)cc3)CC2)cc1	none
O=C1CC(c2ccccc2)n2nc(NC(=O)C3CCCO3)nc2N1 (stereo not given)	aDG glyco act 3.1 | aDG conf inactive
O=C(Nc1ccc(Br)cc1)c1ccc(F)c(S(=O)(=O)N2CCN(c3ccccn3)CC2)c1	aDG glyco act 8.5 | aDG conf inactive
Cc1ccc2c(c1)NC(=O)C(CC(=O)NCCCN1CCN(c3cc(Cl)ccc3C)CC1)O2 (stereo not given)	aDG glyco act 14 | aDG conf inactive
CC(=O)c1ccc(NC(=O)CN2C(=O)/C(=C/C=C/c3ccccc3)SC2=S)cc1	none
C/C(N)=C(/C#N)C(=O)CSc1nnc(COc2cc(C)ccc2C)o1	none
CCNC(=O)Nc1cc(S(=O)(=O)Nc2ccc(OC)cc2)ccc1N1CCOCC1	aDG glyco act 4.9 (no result: ADAM10 inh, ADAM17 inh) | aDG conf inactive
COCCNc1nc(NCc2ccc(C(C)C)cc2)c2sccc2n1	aDG glyco act 7.3 (no result: GRIN3A LBD mod) | aDG conf inactive
COc1ccc(C2NC(c3ccc(OC)cc3)C(C)C(=O)C2C)cc1 (stereo not given)	none

Bioassay records deposited in PubChem by several laboratories.
